Experimental data published in PubChem BioAssay (EPA / NIEHS).
Records with an inconclusive call do not appear. Activity calls are given as the source filed them. The calls were made as follows: active = hit-call score of the fitted dose curve at least 0.9, where 1 is the maximum; inconclusive = response in the unintended direction; inactive = score below 0.9.

Test system: not listed separately
Assay: TOX21_PR_LUC_Followup_Antagonist_viability: Viability Assessment in the Tox21 HEK293 Progesterone Receptor (PR) Antagonism Luciferase Follow-Up Assay (AID 2283940)
Method in brief: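 Viability counter-readout: cellular ATP measured by luciferase luminescence after 16 h compound exposure at 37C of HEK293-PR-A-luc cells, which had been cultured in charcoal-stripped serum and seeded 5 h beforehand.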

**Q.** For `COc1ccc(C(Cl)=C(c2ccc(OC)cc2)c2ccc(OC)cc2)cc1`, which outcome is on record?
**A.** Its outcome is “inactive”.

**Q.** For `Cc1ccc(C(C)c2ccc(C)c(C)c2)cc1C`, which outcome is on record?
**A.** Its outcome is “inactive”.

**Q.** With `C[C@]12C=CC(=O)C=C1CC[C@@H]1[C@@H]2[C@@H](O)C[C@@]2(C)[C@H]1CC[C@]2(O)C(=O)CO` as the compound, how does the outcome read?
**A.** The outcome was “inactive”.

**Q.** Which outcome does the source give for `CCOC(=O)c1ccccc1C(=C1C=C(Br)C(=O)C(Br)=C1)c1cc(Br)c(O)c(Br)c1` here?
**A.** Its outcome is “inactive”.

**Q.** With `C#CC1(O)CC[C@H]2[C@@H]3CCC4=CCCC[C@@H]4[C@H]3CC[C@@]21C` (some centres not stated) as the compound, how does the outcome read?
**A.** Its outcome is “inactive”.

**Q.** Which outcome does the source give for `CCC(=O)Oc1ccc(/C(CC)=C(\CC)c2ccc(OC(=O)CC)cc2)cc1` here?
**A.** Its outcome is “inactive”.

**Q.** With `Nc1ccc(-c2ccc(F)cc2)cc1` as the compound, how does the outcome read?
**A.** The outcome was “inactive”.

**Q.** With `CC(C)(c1cc(Br)c(OCCO)c(Br)c1)c1cc(Br)c(OCCO)c(Br)c1` as the compound, how does the outcome read?
**A.** The outcome was “inactive”.

Test system: not listed separately
Assay: TOX21_PR_LUC_Followup_Agonist_viability: Viability Assessment in the Tox21 HEK293 Progesterone Receptor (PR) Agonism Luciferase Follow-Up Assay (AID 2283941);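 also: loss of signal means cytotoxicity so actives lower viability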
Method in brief: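 Cytotoxicity counter-readout in the PR-A luciferase reporter line HEK293, with 16 h compound exposure at 37C after cells were cultured in charcoal-stripped serum. Cellular ATP quantified by CellTiter-Glo luminescence.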

**Q.** With `COc1ccc(C(Cl)=C(c2ccc(OC)cc2)c2ccc(OC)cc2)cc1` as the compound, how does the outcome read?
**A.** Its outcome is “inactive”.

**Q.** With `Cc1ccc(C(C)c2ccc(C)c(C)c2)cc1C` as the compound, how does the outcome read?
**A.** The outcome was “inactive”.

**Q.** For `CC(=O)[C@H]1[C@H](C#N)C[C@H]2[C@@H]3CC=C4C[C@@H](O)CC[C@]4(C)[C@H]3CC[C@@]21C`, which outcome is on record?
**A.** Its outcome is “inactive”.

**Q.** For `C[C@]12C=CC(=O)C=C1CC[C@@H]1[C@@H]2[C@@H](O)C[C@@]2(C)[C@H]1CC[C@]2(O)C(=O)CO`, which outcome is on record?
**A.** The outcome was “inactive”.

**Q.** For `CCOC(=O)c1ccccc1C(=C1C=C(Br)C(=O)C(Br)=C1)c1cc(Br)c(O)c(Br)c1`, which outcome is on record?
**A.** Its outcome is “inactive”.

**Q.** Which AC50 does the source give for `C#CC1(O)CC[C@H]2[C@@H]3CCC4=CCCC[C@@H]4[C@H]3CC[C@@]21C` (some centres not stated) here?
**A.** The AC50 was 72.7 µM (active).

**Q.** With `CCC(=O)Oc1ccc(/C(CC)=C(\CC)c2ccc(OC(=O)CC)cc2)cc1` as the compound, how does the outcome read?
**A.** Its outcome is “inactive”.

**Q.** Which outcome does the source give for `Nc1ccc(-c2ccc(F)cc2)cc1` here?
**A.** The outcome was “inactive”.

**Q.** For `CC(C)(c1cc(Br)c(OCCO)c(Br)c1)c1cc(Br)c(OCCO)c(Br)c1`, which outcome is on record?
**A.** The outcome was “inactive”.

Target: Thyroid hormone receptor alpha (Rattus norvegicus) + Thyroid hormone receptor beta (Rattus norvegicus) (UniProt P18113+P63059)
Assay: TOX21_TR_LUC_GH3_Antagonist_Followup: Tox21 GH3 Thyroid Hormone Receptor Antagonism Luciferase Follow-Up Assay (AID 2283942)
Method in brief: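 In a GH3 luciferase reporter line, test chemicals spanning 92 uM to 5nM final are co-incubated 24 h with 1.0 nM T3. Activity is expressed as relative luminescence units and analysed relative to DMSO.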

**Q.** For `N=c1ccn2c(n1)O[C@H]1[C@H](O)[C@@H](CO)O[C@H]12`, which outcome is on record?
**A.** The outcome was “inactive”.

**Q.** For `COc1ccc(C(Cl)=C(c2ccc(OC)cc2)c2ccc(OC)cc2)cc1`, which outcome is on record?
**A.** The outcome was “inactive”.

**Q.** With `Oc1ccc(Cl)cc1Cc1cc(Cl)ccc1O` as the compound, how does the AC50 read?
**A.** Its AC50 is 18.7 µM (active).

**Q.** Which outcome does the source give for `COCc1c(C(C)C)nc(C(C)C)c(/C=C/[C@@H](O)C[C@@H](O)CC(=O)O)c1-c1ccc(F)cc1` here?
**A.** Its outcome is “inactive”.

**Q.** For `c1cc(N(CC2CO2)CC2CO2)ccc1OCC1CO1` (configuration not stated), which AC50 is on record?
**A.** The AC50 was 60.9 µM (active).
